# Bioassay records from PubChem.
# A selection: hits, their analogues and other compounds. The true share with any hit is near 8.8%.
# LMNA splice mod – LMNA splicing modulation; HeLa LMNA splicing GFP/RFP minigene ratio, 48 h; Potency, µM (doses to about 46.1 µM), usual class: inhibitors; 200,000 tested, 0.01% active; AID 1487; active = well fitted inhibition curve with a large enough effect in the signal ratio, with a control signal flat, not every such curve was filed as active; inconclusive = small, poorly fitted or top-dose-only effect, or effect the other way, or a change in a side signal; the % refers to the signal ratio
#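 S3 HeLa cells stably expressing lamin A-EGFP splicing minigene plus DsRed2, 600 cells/well, 48 h compound exposure at 37C. Laser-scanning cytometry; analysed as GFP (500-530 nm)/RFP (575-640 nm) total intensity ratio; 0.5% DMSO vehicle.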
# HTT ATP protect – protects HTT-Q103 PC12 cells, measured by ATP; PC12 HTT-Q103 induced, cytoprotection, ATP luminescence, 40 h; Potency, µM (top dose mostly 56.4 µM), actives largely listed as activators; 230,000 tested, 0.14% active; active = well fitted curve in the direction sought with a large enough effect; inconclusive = small, poorly fitted or top-dose-only effect, or another doubt; inactive = no such curve, though single readings can be large; an effect the other way counts as inactive or inconclusive; also: nearly all actives have a fitted effect of over 45% in size
#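 Readout: ATPlite luminescence (ATP level). Model: stable PC12, inducible Htt exon1 Q103-GFP. Inducer: tebufenozide, 100 nM final. Compounds: dose series. No G418 in medium.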
# HPGD block – blocks human HPGD enzyme activity; P15428; purified HPGD, NADH fluorescence kinetic, PGE2 substrate; Potency, µM, actives largely listed as inhibitors; 150,000 tested, 4.3% active
#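 20 nM HPGD preincubated 15 min at room temperature with compound in 50 mM Tris-HCl pH 8, 0.01% Tween 20. Started with 1 mM NAD+ and 30 uM prostaglandin E2; NADH fluorescence (360/450 nm) read 5 times over 30-s intervals, last minus first.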
# HttQ103 aggreg – reduces HttQ103-GFP aggregates in PC12 cells | PC12 HttQ103-GFP aggregates, Acumen cytometry, 40 h | Potency, µM (doses to about 46.1 µM), hits mostly inhibitors | 220,000 tested, 1.1% active; active = well fitted curve in the direction sought with a large enough effect; inconclusive = small, poorly fitted or top-dose-only effect, or another doubt; inactive = no such curve, though single readings can be large; an effect the other way counts as inactive or inconclusive; also: nearly all actives have a fitted effect of over 60% in size
#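 Aggregates are detected as GFP objects 1–25 µm with signal 6 STDEV over background in lysates of induced PC12 cells. These carry Huntingtin exon 1 with 103 glutamines fused to GFP under an ecdysone promoter; compounds titrated.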
# ALDH1A1 inh – ALDH1A1 (human) enzyme inhibition. P00352. 220,000 tested, 7.3% active. Potency, µM (highest dose often 75.3 µM), actives largely listed as inhibitors. Purified ALDH1A1, NADH fluorescence, propionaldehyde substrate
# Target sequence (P00352 whole entry, looked up): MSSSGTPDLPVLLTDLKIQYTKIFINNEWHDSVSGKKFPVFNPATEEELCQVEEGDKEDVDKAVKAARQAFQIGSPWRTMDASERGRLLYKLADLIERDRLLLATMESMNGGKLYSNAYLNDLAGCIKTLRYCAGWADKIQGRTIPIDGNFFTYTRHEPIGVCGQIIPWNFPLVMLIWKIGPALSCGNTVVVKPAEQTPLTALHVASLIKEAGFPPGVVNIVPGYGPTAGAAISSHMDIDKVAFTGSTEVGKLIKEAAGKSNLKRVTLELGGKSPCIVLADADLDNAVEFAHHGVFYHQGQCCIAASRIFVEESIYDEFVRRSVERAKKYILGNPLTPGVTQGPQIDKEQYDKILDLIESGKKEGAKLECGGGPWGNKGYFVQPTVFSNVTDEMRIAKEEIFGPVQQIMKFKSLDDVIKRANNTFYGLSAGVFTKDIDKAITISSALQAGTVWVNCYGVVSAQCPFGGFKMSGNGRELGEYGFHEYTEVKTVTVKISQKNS
# Hits are given with their value; - = inactive; ? = inconclusive; . = no result shown; ! = a repeat was not active; [ ] = dose if it differs, or a comment. Unless noted, calls follow the shape of the dose curve; as a rule, active = well fitted inhibition curve with a large enough effect (not every such curve was filed as active); inconclusive = small, poorly fitted or top-dose-only effect, or another doubt; inactive = no such curve, though single readings can be large or run the other way.
SMILES,LMNA splice mod,HTT ATP protect,HPGD block,HttQ103 aggreg,ALDH1A1 inh
CNc1oc(Cc2ccccc2)nc1S(=O)(=O)c1ccccc1,-,-,-,-,25µM
O=C(O)CC1S/C(=N/N=C/c2ccc(Br)cc2)N(c2ccccc2)C1=O (configuration not stated),.,-,.,-,14µM
COc1ccc(NC(=O)/C(Cl)=C(/Cl)S(=O)(=O)Cc2ccccc2)cn1,?,-[10 µM],-,?,1.3µM
O=C(CCS(=O)(=O)c1ccc(Br)s1)NCc1ccccc1,-,-,-,-,-
CCCCNC(=O)CNC(=S)N(Cc1ccc(C)cc1)Cc1ccco1,.,-,.,-,31.6µM
CC(C)(C)C(=O)NNC(=O)COc1ccc2ccccc2c1Br,?,-,.,-,-
Cc1nc(N2CCC(C)CC2)c2c(C)c(C(=O)O)sc2n1,-,-[1.9 µM],20µM,?,-
CCN(CC)C(=O)c1sc(NC(=O)c2ccc3c(c2)OCO3)c(C#N)c1C,-,-,6.3µM,-,?
O=C(C1COc2ccccc2O1)N1CCN(c2nc3c(F)cccc3s2)CC1 (configuration not stated),-,.,.,.,.
Cc1nnc(SCc2ccccc2F)n1NCc1cccs1,-,-,32µM,-,-
Cc1cc(C)n2c(SCC(=O)Nc3ccc(F)cc3)nnc2n1,.,-[10 µM],.,-[9.22 µM],14µM
CCOCCOC(=O)COc1ccc2c(-c3ccccc3)cc(=O)oc2c1,-,-[10 µM],25.1µM,-,17.8µM
Cc1ccccc1NC1=CC(=O)CC(C)(C)C1,-,-[10 µM],-,-,-
CCc1nnc(NC(=O)CSc2nc3c(c(=O)n2C)SC(C)C3)s1 (configuration not stated),?,-,-,-,-
COc1cccc(NC(=O)COC(=O)CCCc2c[nH]c3ccccc23)c1,-,-,-,-,-
CCOc1cc(/C=C2\C(=O)N(Cc3ccco3)C(C)=C2C(=O)OC)ccc1O,?,-,.,-,16µM
COc1ccc(C(=O)NNC(=O)Nc2ccc(Cl)cc2)cc1,.,.,.,-,-
O=C(NC(c1ccccc1)c1ccccc1)c1ccc(Br)o1,-,-,-,-,0.79µM
CCCOc1ccc(C(=O)CCN2CCN(C(=O)OCC)CC2)cc1,.,-,.,-,0.71µM
O=C(/C=C/c1ccc(Br)o1)NC(c1ccccc1)c1ccccc1,?,-[10 µM],-,?,22µM
O=C(CN1CCOCC1)Nc1ccc(Oc2ccc(NC(=O)CN3CCOCC3)cc2)cc1,-,-[0.074 µM],?,-,18µM
O=C(Oc1ccccc1)N1CCC2(CC1)CN(c1ccccn1)C2,.,-,-,.,?
CCOC(=O)c1c(NC(=O)c2cc(-c3ccccc3)on2)sc2c1CCCC2,-,.,.,.,.
O=C(CSc1nc(-c2ccccc2)cc(C(F)(F)F)n1)N1CCOCC1,-,-,-,-,-
CC1CN(c2snnc2C=C2C(=O)OC(C)(C)OC2=O)CC(C)O1 (configuration not stated),.,-,.,-,20µM
SMILES,LMNA splice mod,HTT ATP protect,HPGD block,HttQ103 aggreg,ALDH1A1 inh
Cc1ccc(C)n1-n1cnc2scc(-c3cccs3)c2c1=O,-,-,-,-,?
COc1ccc(OCC(=O)N(Cc2ccco2)C2CCS(=O)(=O)C2)cc1 (configuration not stated),.,-[10 µM],.,-[9.22 µM],.
CS/C(=N\S(=O)(=O)c1cccs1)NC(=O)CSc1nc2ccccc2s1,-,-,25µM,-,28µM
O=C(c1cnccn1)N1CCC2(CCCN(c3ccc(-c4ccccc4)cc3)C2)CC1,.,-,-,.,?
Cc1ccc(CNC(=O)c2cc3c(-c4ccc(Cl)cc4)nn(C)c3s2)o1,-,-,?,8.9µM,?
Cc1ccc(OCC(O)Cn2nc(C)cc2C)cc1 (configuration not stated),-,-[10 µM],.,-[9.22 µM],-
CCN(CC)c1nc2c(s1)C(=O)CC(C)(C)C2,-,-,-,-[9.22 µM],13µM
Cc1cc(O)c2c(c1)C(=O)c1cccc(O)c1C2=O,?,-[1.9 µM],-,-,13µM!
COc1cccc([C@@H]2Oc3ccc(OC)cc3C[C@H]2OC(=O)NCc2ccco2)c1,.,-,-,.,?
CC(C(O)c1ccc(O)cc1)N1CCC(Cc2ccccc2)CC1 (configuration not stated),?,5µM!,-,-,-
CCOC(=O)CSc1nc2cc(C(=O)N3CCC(C(N)=O)CC3)ccc2c(=O)n1-c1ccccc1,-,-,-,2.82µM,-
